Measured values from the supplement of paper PMC6555819.

Legend:
Test in all cases: PBM binding z-score (relative to random genomic background probes); higher = stronger binding; sequences stand for … in GC…GCGATTGACAGCGTAGAATGAAGG
[1] = tested on: FXR:RXRa (NR concentration 270 nM, RXRa partner concentration 90 nM)
In short: (§1)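 Custom Agilent 4×180K protein-binding microarrays carried double-stranded probes, each with a 34-nt variable region. These regions held direct-repeat seeds, single-nucleotide variants, half-site ablations and random human genomic background sequences. Ligand-free nuclear receptor dimers were incubated on the arrays for 1 h, antibodies against each partner (one per run) detected binding, and scanned fluorescence was regression-normalized. Binding z-scores take the random background probes as reference.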

[2] = tested on: LXRa:RXRa (NR concentration 270 nM, RXRa partner concentration 90 nM)
In short: as §1

[3] = tested on: LXRa homodimer (NR concentration 270 nM)
In short: as §1

[4] = tested on: LXRb:RXRa (NR concentration 270 nM, RXRa partner concentration 90 nM)
In short: as §1

[5] = tested on: LXRb homodimer (NR concentration 270 nM)
In short: as §1

[6] = tested on: PPARa:RXRa (NR concentration 270 nM, RXRa partner concentration 90 nM)
In short: as §1

[7] = tested on: PPARg:RXRa (NR concentration 180 nM, RXRa partner concentration 90 nM)
In short: as §1

[8] = tested on: PPARg:RXRa 270nM:90nM, anti-RXR (NR concentration 270 nM, RXRa partner concentration 90 nM)
In short: as §1

[9] = tested on: PPARg:RXRa 30nM:10nM, anti-RXR (NR concentration 30 nM, RXRa partner concentration 10 nM)
In short: as §1

[10] = tested on: PPARg:RXRa 90nM:30nM, anti-RXR (NR concentration 90 nM, RXRa partner concentration 30 nM)
In short: as §1

[11] = tested on: PPARg:RXRa DBDmut IVT, anti-RXR (DBD mutation: RXRa K156A/R161A, NR concentration 270 nM, RXRa partner concentration 90 nM)
In short: as §1

[12] = tested on: PPARg:RXRa IVT, anti-PPARg (NR concentration 270 nM, RXRa partner concentration 90 nM)
In short: as §1

[13] = tested on: PPARg DBDmut:RXRa IVT, anti-PPARg (DBD mutation: PPARg1 K132A/R137A, NR concentration 270 nM, RXRa partner concentration 90 nM)
In short: as §1

[14] = tested on: PPARg DBDmut IVT, anti-PPARg (DBD mutation: PPARg1 K132A/R137A, NR concentration 270 nM)
In short: as §1

[15] = tested on: PPARg homodimer (NR concentration 180 nM)
In short: as §1

[16] = tested on: PXR:RXRa (NR concentration 270 nM, RXRa partner concentration 90 nM)
In short: as §1

[17] = tested on: PXR homodimer (NR concentration 270 nM)
In short: as §1

[18] = tested on: RARa:RXR (NR concentration 270 nM, RXRa partner concentration 90 nM)
In short: as §1

[19] = tested on: RARa homodimer (NR concentration 270 nM)
In short: as §1

[20] = tested on: RARb:RXRa (NR concentration 270 nM, RXRa partner concentration 90 nM)
In short: as §1

Sequence	PBM binding z-score [1]	PBM binding z-score [2]	PBM binding z-score [3]	PBM binding z-score [4]	PBM binding z-score [5]	PBM binding z-score [6]	PBM binding z-score [7]	PBM binding z-score [8]	PBM binding z-score [9]	PBM binding z-score [10]	PBM binding z-score [11]	PBM binding z-score [12]	PBM binding z-score [13]	PBM binding z-score [14]	PBM binding z-score [15]	PBM binding z-score [16]	PBM binding z-score [17]	PBM binding z-score [18]	PBM binding z-score [19]	PBM binding z-score [20]
GCTGCTAGGTCAAGTTGGTCAGCTAACGGGTACG	4.8	3.29	0.651	2.31	0.442	3.64	2.48	2.94	0.55	2.09	4.62	4.19	-0.715	-0.257	1.75	1.68	-0.361	2.19	0.462	4.38
ATCGAAAGGTCGATGAGGTGAGTATACACCGTTT	3.46	2.76	-0.117	2.16	0.539	3.5	1.83	2.19	1.1	1.4	0.00502	1.61	1.01	0.136	1.49	2.58	1.07	2.98	0.305	3.37
CATCGGAGGACAACAGGAGGTCAGAGCTGCCAGA	1.42	2.43	2.12	1.91	-0.192	2.39	0.842	0.724	-0.516	0.267	0.575	1.3	-0.47	-0.762	1.51	2.23	0.834	2.69	0.396	3.08
ACTATTAGTTGACTAAGGGCAACCGATACGACGC	0.232	0.474	0.168	0.518	0.478	0.573	1.06	0.728	0.0857	0.518	0.0727	0.783	0.688	0.819	0.638	0.652	0.92	0.766	0.98	1.53
ATATGTAGGTTAAGGGTCATTCGGGTTGGTTCGC	5.36	4.83	3.47	4.62	1.81	6.53	12.2	10.3	11.7	12.2	7.7	8.1	6.59	4.92	8.66	6.02	3.75	6.67	3.12	3.43
GCTCGAAGGACAAGGTCAGAGCTTTGTCCGTAGA	1.53	1.79	-0.456	0.996	-0.575	2.56	0.738	1.72	-0.296	0.829	-0.135	0.583	-0.7	-0.691	0.73	1.59	-0.626	2.28	-0.618	3.44
AATACAGGGTCAGTAGGCCAGAGTAGGTACGAAT	3.97	3.63	0.625	2.61	0.737	4.47	5.91	5.01	1.93	3.86	3.22	4.8	1.82	0.929	1.97	1.86	0.246	2.94	1.18	3.92
